Laboratory results reported in ChEMBL document CHEMBL4888484, “Replenishing the malaria drug discovery pipeline: Screening and hit evaluation of the MMV Hit Generation Library 1 (HGL1) against asexual blood stage Plasmodium falciparum ,using a nano luciferase reporter read-out” (2022).
About 420 (8.8%) of roughly 4,800 compounds showed an effect of 50% or more. The entries come from a sample that favours strong results as a whole.

The compounds below were run on Plasmodium falciparum (assay: Confirmatory screen in NF54 nanoGlo assay, in single point, at 2uM, 72h). Conditions: timepoint 72 hour.
Type: functional, Erythrocyte

Row | Compound | % Inhibition [%]
1 | O=C(Cn1c(=O)n(Cc2nc(-c3ccccc3)no2)c(=O)c2ccccc21)Nc1cccc(Cl)c1 | 5
2 | CCC[C@H]1C(=O)NCCN1C(=O)c1cnn(CC2CCOCC2)c1C | 8
3 | O=C(Nc1ccncc1)c1ccc2ccccc2n1 | 0
4 | Cc1noc(C(C)(C)NC(=O)Nc2c[nH]nc2-c2nccs2)n1 | -7
5 | N=C(Cc1ccccc1)NOC(=O)c1cccc2ccccc12 | -11
6 | Cc1ccc(S(=O)(=O)N2CCN(C(=O)N3CCOCC3)[C@@H]2C)cc1 | -8
7 | CC1CCCC(C)N1C(=O)CN(C)c1cccc2cccnc12 (stereo not given) | -7
8 | Oc1nc(N2CCOC3(CCCC3)C2)ncc1F | 51
9 | CNC(=O)c1cc(NS(=O)(=O)N2CCCCCC2)ccc1F | -8
10 | Cc1c(C(C)C)c(=O)n(-c2ccc(S(=O)(=O)N3CCN(c4nc5ccccc5nc4-c4ccccc4)CC3)cc2)n1C | -20
11 | Cc1ccc(C(=O)Nc2cc3c4c(c2)C2CCCC2CN4CC2CCCC32)cc1 (stereo not given) | 60
12 | CC(=O)N(Cc1ccc2c(c1)OCO2)c1cccc(-c2nc3ccccc3o2)c1 | -1
13 | CC(C)(C)OC(=O)NCc1ccccc1O | 1
14 | O=C(Nc1ccc(-n2cncn2)cn1)c1cscn1 | -18
15 | Clc1ccc(COc2ccc(Cl)cc2CNCCCn2ccnc2)c(Cl)c1 | 95
16 | O=C(Nc1cnc(-n2ccnc2)nc1)C(c1ccccc1)c1ccccc1 | 36
17 | C[C@H](Oc1ccccc1)C(=O)N1CCC(c2nc(-c3ccc4c(c3)OCO4)no2)CC1 | 6
18 | Fc1ccc(COc2cccc(CNCCN3CCOCC3)c2)cc1 | -8
19 | O=C1CCC(=O)N1c1cnn(Cc2ccccc2)c1 | 1
20 | COc1ccc(N2CCN(c3nccn4nc(-c5cccs5)cc34)CC2)cc1 | 6
21 | Nc1cc(Br)c(C(F)(F)F)cc1NC(=O)C(F)(F)F | -11
22 | CCC(=O)N(CCN(C)C)Cc1c(-c2ccccc2)noc1N1CCCCC1 | 10
23 | NC(=O)c1ccc(C(F)(F)F)n(CC(=O)N(Cc2ccc(F)cc2)C2CCCCC2)c1=O | -6
24 | S=c1cc(-c2ccccc2)n(Cc2ccco2)c2c1CCCC2 | 38
25 | COc1cc(CNCc2cccs2)ccc1OCc1ccccc1C | -7

Row | Compound | % Inhibition [%]
26 | Cc1ccc[n+](Cc2ccc3ccccc3n2)c1 | 53
27 | Cc1ccc(C(=O)N[C@@H](C)CCc2ccccc2)cc1S(=O)(=O)N1CCN(C)CC1 | -20
28 | CNC(=O)N1CCN(c2cc(C)nc(C3CC3)n2)CC1 | -18
29 | COc1ccc(N2CCN(Cc3c(O)nc(O)c(C#N)c3C)CC2)cc1 | -3
30 | COc1cccc(S(=O)(=O)N2CCC(OCCOCc3ccccc3)CC2)c1 | -3
31 | Cc1cc(NC(=O)C(=O)NC2CC(C)CC(C)(C)C2)n(-c2nc3c(c(=O)[nH]2)CCC3)n1 (stereo not given) | 90
32 | CC1(C)CCC(Nc2ccc(C(N)=O)nn2)CC1 | 70
33 | Oc1ccc(-c2ncc3n2CCCC3)cc1 | 4
34 | CC(C)c1ncsc1C(=O)NC(C)(C)C(=O)NCC1CCCC1 | -13
35 | c1cc(-c2noc(C3CC3)n2)nc(N2CCNCC2)n1 | -12
36 | COC(=O)[C@@H](NC(=O)NC1CCCCC1)C(C)(C)C | -2
37 | COc1c2c(cc3c1[C@@H](C#CCOc1ccccc1)[N+](C)(C)CC3)OCO2 | 75
38 | Cc1ccc2nc(-c3cccc(NC(=O)c4ccc5c(c4)OCO5)c3)oc2c1 | -12
39 | Cc1cccnc1C(=O)N1CC(n2cnnc2[C@@H]2CCCO2)C1 | -2
40 | Cc1oc2ncn(CCN3CCCC3)c(=O)c2c1C(=O)Nc1ccc(C#N)cc1 | 34
41 | C[C@H]1CN(Cc2cc3c(cc2Br)OCO3)CCN1S(C)(=O)=O | -2
42 | COc1ccc2ncc(=O)n(CCOc3ccccc3)c2c1 | 4
43 | COc1cccc(NC(=O)Cn2c(C)ccc(NS(=O)(=O)c3ccc(C)cc3)c2=O)c1 | 63
44 | Cc1nc([C@H](C)NC(=O)c2ccc(S(C)(=O)=O)cc2)cs1 | 3
45 | Cc1cc(CN(C)Cc2nccn2C)ccc1N1CCCCC1 | -1
46 | O=C(NC1CCCCC1)c1cc2c(Cl)ccc3c2n1CCO3 | -10
47 | COc1ccc2cc3n(c2c1)C[C@](C(=O)NC1CCCCCC1)(c1ccccc1)N(Cc1ccccc1F)C3=O | -17
48 | CCc1ccc(-c2cc3n(n2)C[C@@](C)(C(=O)NC2CCCCC2)N(c2cc(C)cc(C)c2)C3=O)cc1 | 74
49 | COc1ccc(NC(=O)CCC(=O)N2CCc3ccccc3C2)cc1 | 3
50 | O=C(Nc1cccc2ccccc12)c1nn[nH]c1NS(=O)(=O)c1ccccc1 | -9

Row | Compound | % Inhibition [%]
51 | CC1(C)CC[C@H](NC(=O)CCNc2ncccn2)c2ccccc21 | -8
52 | Cc1cc2c(cc1C)[C@H](C(=O)Nc1cc(C(N)=O)ccc1Cl)CO2 | -1
53 | Cc1cc(CN(C)c2cc(C3CC3)nc(N(C)Cc3cc(C)on3)n2)no1 | -13
54 | Cc1cccc(OC[C@@H](O)Cn2cnc(C)c(C)c2=O)c1 | 5
55 | CCc1ccc(NC(=O)[C@H]2CCCN(c3nc4cccnc4n(Cc4ccccc4)c3=O)C2)cc1 | -6
56 | Cc1c(C2CC2)n[nH]c1NC(=O)C1CC1c1ccccc1 (stereo not given) | -1
57 | CCOc1ccc(NC(=O)c2ccc3c(c2)N(CC)[C@@H]2CCCCN2C3=O)cc1 | 7
58 | O=C(Nc1c(S(=O)(=O)c2ccccc2)c2nc3ccccc3nc2n1CCc1ccccc1)c1ccc(Cl)cc1 | 102
59 | Cn1cncc1CC(=O)Nc1ccnc(NC(=O)OC(C)(C)C)c1 | 96
60 | CCn1cc(Cl)c(C(=O)N2CCN(C(=O)c3ccco3)CC2)n1 | -11
61 | COc1ccc(CCNc2oc(-c3cccnc3)nc2C#N)cc1OC | 31
62 | CCn1c(C)cc(C(=O)O[C@@H](C)C(=O)Nc2ncccn2)c1C | -4
63 | Cc1ccc(OCC(=O)Nc2ccc(N3CCn4c(nc5ccccc54)C3)cc2Cl)cc1 | -17
64 | CCn1nccc1CN(C)C(=O)c1cc(C)c(C)s1 | 5
65 | CCC[N+]1(CC#C[C@@](O)(c2ccccc2)C2(C)CCCC2)CCCCC1 | 46
66 | O=C1NCCCOc2cccc(c2)[C@H]2c3ccc(cc3CCN2C(=O)CCN2CCOCC2)Oc2ccc(O)c1c2 | 59
67 | Cc1ccc(NC(=O)c2cn(CC3(O)CCN(Cc4ccccc4)CC3)nn2)c(C)c1 | 1
68 | OCCNCc1ccc(Cl)cc1Cl | 0
69 | O=C(Cc1ccc(Cl)cn1)Nc1ccnn1[C@H]1CCCc2ccccc21 | -10
70 | Cc1ccc(-c2csc(NC(=O)c3cccc(C(=O)Nc4nc(-c5ccc(C)cc5C)cs4)n3)n2)c(C)c1 | -1
71 | Cc1nsc(N[C@@H]2C=C[C@H](CO)C2)n1 | -3
72 | Cc1noc(C)c1CN1C[C@@H]2Oc3cc(F)ccc3C(=O)N(C)[C@@H]2C1 | 92
73 | CCN(CC)CCCNC(=O)c1ccc(-c2nc(CS(=O)(=O)c3ccccc3)c(C)o2)cc1 | -10
74 | COc1ccnc(NCc2ccc(N3CCOCC3)cc2)n1 | -3
75 | O=C1NCCC[C@@H]1NS(=O)(=O)N1CCc2ccccc2C1 | 0

Row | Compound | % Inhibition [%]
76 | Cc1ccc(S(=O)(=O)c2ccc3c(c2)Oc2ccccc2N3)cc1 | -10
77 | COc1ccc(OC)c(CN2C(=O)c3cc4c(OC)ccc(OC)c4n3C[C@]2(C(=O)NC2CCCCCC2)c2ccccc2)c1 | 18
78 | CC(C)N1CCO[C@H](C(=O)Nc2c[nH]nc2-c2ccccc2)C1 | -5
79 | COc1cccc2nc(C[C@H]3CN(CC(C)C)CC[C@H]3CC(=O)O)[nH]c12 | -9
80 | CC(C)CN1C(=O)CC[C@@H](C(=O)NCCCOC(C)C)[C@@H]1c1cccnc1 | -13
81 | COc1ccc(Cn2nc(C)n(-c3cccc(F)c3)c2=O)cc1 | -1
82 | CC1CCN(C(=O)Cc2csc(NC(=O)c3cccc(O)c3)n2)CC(C)C1 (stereo not given) | -10
83 | Cc1cc(C(=O)NCCCn2cccn2)nc(N2CCOCC2)n1 | 0
84 | COc1ccc(O)c([C@H]2Nc3ccccc3-n3c(-c4ccc(C)cc4)c4c(=O)n(C)c(=O)n(C)c4c32)c1 | 25
85 | CC(=O)Nc1ccc(C)cc1S(=O)(=O)N1CC=C(c2c(C)n(Cc3ccccc3C)c3ccccc23)CC1 | 91
86 | CN(CC(F)(F)F)S(=O)(=O)c1ccc(C(=O)O)cc1 | -5
87 | Cn1c(-c2ccc(-c3ccccc3)cc2)cn2cc(-c3cccc(Br)c3)nc12 | 0
88 | COc1ccc(-c2cc(-c3ccccc3)nc(N3CCC(C)CC3)n2)cc1 | 50
89 | O=C(NC[C@H]1CCS(=O)(=O)C1)c1ccc2[nH]c3c(c2c1)CCCC3 | -6
90 | CCn1cc(-c2cc(C(F)(F)F)nc(N3CCCC3)n2)cn1 | 4
91 | NC(=O)c1ccccc1NC(=O)C1CCN(c2cc(C3CC3)ncn2)CC1 | 53
92 | COc1cccc(NC(=O)c2ccccc2C(=O)OCCN2CCOCC2)c1 | -2
93 | CNc1nc(N2C[C@H](C)[C@@](O)(C3CC3)C2)nc2c1CCC2 | -11
94 | COCC[C@](C)(O)CNC(=O)Nc1ccccc1 | 1
95 | O=C(Nc1ccccc1)c1ccc2c(c1)C(=O)N(CCc1ccccc1)C2=O | -9
96 | CCOCCC1(CNC(=O)c2cc(C)n[nH]2)CCC1 | -1
97 | Fc1ccc(Nc2nc3c(s2)CCCC3)cc1 | -17
98 | CCC(C)(CC)[C@@](O)(C#CC[N+]1(Cc2ccccc2Cl)CCCCC1)c1ccccc1 | 4
99 | COc1cc(C)cc(C)c1S(=O)(=O)N(C)Cc1nnc[nH]1 | 4
100 | c1ccc(C(c2ccccc2)N2CCN(c3nn4cnnc4c4ccccc34)CC2)cc1 | 65
